RecA splice inh: Mtb RecA intein splicing inhibitors, primary screen, biochemical, fluorescence, HTS | Protein RecA (Mycobacterium tuberculosis (strain ATCC 25618 / H37Rv)), P9WHJ3 | cell-free RecA intein splicing | inhibition, % (no concentration beside the values) | AID 2221, 2009 | 0.75% of 290,000 active; in the data active means inhibition above about 30%; inconclusive means no clear call, values can overlap the other calls;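 further: 0% = vehicle wells and 100% = reference inhibitor control wells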
Mtb betalactam: beta-lactam sensitization of Mtb H37Rv, H37Rv | M. tuberculosis H37Rv growth with meropenem, percent inhibition | inhibition, % at 25 µM | 0.27% of 330,000 active | AID 434955, 2010;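 further: growth measured after seven days incubation then overnight dye step; 0% = bacteria only wells and 100% = bacteria with antibiotic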
Rv3671c inh: Rv3671c serine protease inhibitors, primary screen, biochemical, fluorescence polarization, M. tuberculosis H37Rv | 0.048% of 320,000 active | inhibition, % at 5.96 µM | P9WHR9; in the data active means inhibition above about 38%;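 further: extracellular domain of Rv3671c used as enzyme; 0% = enzyme with DMSO and 100% = no enzyme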
Target sequence (P9WHR9 whole entry, looked up, the tested form may be a part): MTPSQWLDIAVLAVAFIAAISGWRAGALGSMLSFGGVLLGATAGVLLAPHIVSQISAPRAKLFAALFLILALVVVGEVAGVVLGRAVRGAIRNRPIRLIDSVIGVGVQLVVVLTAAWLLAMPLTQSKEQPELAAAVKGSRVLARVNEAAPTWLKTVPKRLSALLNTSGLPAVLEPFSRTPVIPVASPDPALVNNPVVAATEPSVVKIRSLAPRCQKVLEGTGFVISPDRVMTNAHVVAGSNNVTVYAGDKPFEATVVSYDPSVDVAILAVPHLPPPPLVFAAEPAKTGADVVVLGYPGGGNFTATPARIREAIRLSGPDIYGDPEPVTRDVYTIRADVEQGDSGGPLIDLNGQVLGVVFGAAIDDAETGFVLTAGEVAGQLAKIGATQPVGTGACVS
PriA SSB inh: inhibitors of Klebsiella pneumoniae PriA binding to SSB C-terminal tail, primary screen, biochemical, AlphaScreen | AlphaScreen SSBct-PriA binding, biotinylated peptide | inhibition, % at 33 µM | 0.6% of 430,000 active | AID 1272365, 2023; in the data active means inhibition mostly above about 37%, no sharp cut-off; inactive means mostly below about 20%;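 further: plate controls were negative control peptide for no effect and reference peptide for full effect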
UGM FP inh: M. tuberculosis UGM enzyme inhibitors, primary screen, biochemical, fluorescence polarization, single point; UDP-galactopyranose mutase (Mycobacterium tuberculosis (strain ATCC 25618 / H37Rv)), …; purified UGM, fluorescence polarization probe displacement; inhibition, % at 10 µM; 0.06% of 320,000 active; AID 504406, 2011; in the data active means inhibition above about 10%, passing the limit was not always enough; inconclusive means no clear call, values can overlap the other calls
GFP chromo cs: counter-screen: blocks GFP chromophore formation, dose response, counter-screen, biochemical, fluorescence, homogeneous; shares compounds with RecA splice inh; cell-free GFP chromophore formation; EC50, µM; 83% of 2,100 active; AID 434968, 2010
The depositor's hits bear a star; ? = inconclusive; · = no result shown. The list is not random: actives were taken first. Their share in the collection is about 1.1%. Unless noted, how the calls were made is not given here.

SMILES	RecA splice inh	Mtb betalactam	Rv3671c inh	PriA SSB inh	UGM FP inh	GFP chromo cs
Cc1cccc(Nc2ccc(S(=O)(=O)N3CCOCC3)cc2[N+](=O)[O-])c1	·	-15	-7	37	1	·
O=[N+]([O-])c1ccc(Oc2cccc(Br)c2)c2ccncc12	53*	87	1	3	1	17*
Cc1ccccc1-c1cc2c(nn1)-c1ccccc1C2=O	75*	97	-100	12	-2	13*
FC(F)(F)c1nnc(-c2ccccc2)nc1Oc1ccc(Cl)cc1Cl	61*	12	4	-18	2	0.45*
Cc1ccc(C2=NN(S(C)(=O)=O)[C@H](c3cn(-c4ccccc4)nc3-c3cccs3)C2)cc1	·	·	·	-1	·	·
O=[N+]([O-])c1cc(-c2nnc(Nc3ccccc3)c3ccccc23)ccc1N1CCOCC1	·	-1	6	6	-1	·
Cn1nc2c(cc1=O)CC(C(=O)N1CC=C(c3ccccc3)CC1)CC2 (stereo unspecified)	·	·	·	4	·	·
Cc1ccc(-c2cc(=O)[nH][nH]2)c(C)c1	95*	2	8	-8	2	2.9*
CCCCCCCCn1c(NS(=O)(=O)c2ccccc2)c(S(=O)(=O)c2ccc(C)cc2)c2nc3ccccc3nc21	·	·	·	33	·	·
COc1cc(/C=C2/SC(=S)N(Cc3ccccc3)C2=O)ccc1OCC(=O)O	37*	6	-24	19	-2	33*
Nc1cc2nn(-c3ccccc3)nc2cc1Cl	63*	·	·	-5	·	37*
Cc1ccc(-c2ccc(/C=C3/N=C(c4cccs4)OC3=O)o2)cc1Cl	·	·	·	18	·	·
COc1ccc(C(=O)NCC2(O)CCc3ccccc32)cc1F (stereo unspecified)	·	·	·	-5	·	·
Cn1cnc([N+](=O)[O-])c1S(=O)(=O)c1ccc(Cl)cc1	61*	·	·	-3	·	39*
CCOc1cc(/C=C2/SC(=S)N(Cc3ccccc3)C2=O)ccc1O	33*	8	-18	27	-5	28*
Cc1ccc(NC(=O)c2nc(S(=O)(=O)Cc3ccccc3C)ncc2Cl)cc1C	39*	20	-32	3	2	1.3*
Oc1ccc(NC(=S)N=Nc2c(O)[nH]c3ccc(Br)cc23)cc1	67*	·	·	-5	·	>38
CCSc1ccccc1C(=O)Nc1nc2c(Cl)cccc2s1	·	·	·	-9	·	·
O=C(NCc1ccccc1Cl)C(=O)Nc1cccc(N2CCCCC2=O)c1	·	·	·	9	·	·
CCOc1ccc(Nc2cc(C(=O)N3CCCCC3)nc3c(OC)cccc23)cc1	·	·	·	20	·	·
O=C(O)CNC(=O)CC1SC(=NN=Cc2ccccc2O)NC1=O (stereo unspecified)	·	·	·	-16	·	·
COC1(CNC(=O)c2ccc3nsnc3c2)Cc2ccccc2C1	·	·	·	0	·	·
CCCCCCCCOC(=O)c1c(CSC(=N)N)n(C)c2cc(Br)c(OC(C)=O)cc12	90*	94	13	2	-2	2.4*
COc1cc(/C=C2/C(=O)N(c3ccc(C)c(C)c3)N=C2C)cc([N+](=O)[O-])c1O	42*	8	-3	10	2	21*
O=C(CCl)N1N=C(c2ccco2)CC1c1cccs1 (stereo unspecified)	67*	99	1	8	0	25*
SMILES	RecA splice inh	Mtb betalactam	Rv3671c inh	PriA SSB inh	UGM FP inh	GFP chromo cs
CN(CC(=O)NCCC1=CCCCC1)c1nc2c(F)cccc2s1	·	·	·	-21	·	·
Cc1cc(-c2[nH]nc3c2C(c2cccc(O)c2)C(C#N)=C(N)O3)c(C)s1 (stereo unspecified)	83*	-3	1	3	-2	9.3*
Cc1cc2c(cc1C)C(=O)C(N1CCOCC1)=C(c1ccccc1)C2=O	·	·	·	24	·	·
CCN(CC)S(=O)(=O)c1ccc(NN=C(C#N)C#N)cc1	38*	-5	8	12	0	27*
Cc1ccc(SCc2cc(=O)n(C)[nH]2)cc1	95*	0	-15	-5	6	19*
Cc1cccc(CS(=O)(=O)c2ncc(Cl)c(C(=O)NCc3ccc4c(c3)OCO4)n2)c1	51*	4	-1	-4	1	11*
Cc1ccc(CN=Cc2[nH]c3ccc(Br)c(Cl)c3c2O)cc1	75*	12	-22	-3	-1	4.8*
Cc1cc(C(=O)COc2ccccc2C(N)=O)c(C)n1C	1	0	9	-4	0	·
CC(C)C(=O)N1CCN(c2nc(-c3ccccc3)c3c(c2C#N)CCCC3)CC1	31*	3	11	-8	-1	>38
COc1ccc(/C=C2/SC(=S)N(CCCC(=O)Nc3cccc(O)c3)C2=O)cc1	38*	0	-12	14	-4	>38
C=CCn1c(SCc2ccc3c(c2)OCO3)nc2scc(-c3ccccc3)c2c1=O	·	·	·	-1	·	·
CCCCCCCCNC(=O)/C(C#N)=C/c1ccccc1[N+](=O)[O-]	42*	6	-1	6	-4	12*
CCOc1ccc(NC(=S)Nc2cccc3cnccc23)cc1	2	95	-6	33	2	·
COc1ccc(NC(=O)/C(Cl)=C(/Cl)S(=O)Cc2ccccc2)cn1 (stereo unspecified)	78*	100	-3	-4	-3	6.6*
O=C1c2ccccc2OC2(C=Cc3ccccc3O2)N1Cc1ccccc1 (stereo unspecified)	32*	39	-2	-8	-2	>38
COc1cccc2cc(C(=O)Nc3ccc(CC(=O)N4CCOCC4)cc3)oc12	·	·	·	-5	·	·
O=C(NCc1cccnc1)/C(=C\c1ccc(-c2cccc(Cl)c2)o1)S(=O)(=O)c1ccccc1	54*	7	-18	-4	2	35*
C=CCSc1nc2c(c(-c3ccc(OCc4ccccc4)cc3)c1C#N)CCCC2	·	·	·	4	·	·
CCOC(=O)c1c(-c2ccc(C)cc2)csc1NC(=O)/C=C/c1cccs1	·	·	·	-25	·	·
CCCCn1c(NC(=O)c2ccc(Br)o2)c(S(=O)(=O)c2ccccc2)c2nc3ccccc3nc21	90*	-7	-26	4	1	?
Cc1cc(C)c(S(=O)(=O)N2CCOC23CCNCC3)c(C)c1	·	·	·	-8	·	·
Cc1ccc(SCc2[nH]nc3c2C2(CCSCC2)C(C#N)=C(N)O3)cc1	60*	-1	-4	10	3	16*
Cc1cccc(S(=O)(=O)C(C#N)c2nc3ccccc3nc2N2CCCC2)c1 (stereo unspecified)	45*	-5	2	-3	1	>38
CC(C)(C)c1cc[n+](C2=C([O-])c3ccccc3C(=O)/C2=N\S(=O)(=O)c2cccs2)cc1	78*	-3	-68	·	1	0.96*

From PubChem BioAssay
